Source: PubChem BioAssay (NCATS)
Results filed as inconclusive are left out. A call without a number means that no potency is given here. A number with no mark means an inactive call. Active and inactive are the calls of the source. The call rests on the fitted dose curve.

Assay: Cytotoxicity counterscreen for inhibitors of SARS-CoV-2 cell entry (AID 1645845); further: nearly all actives have a fitted effect of over 50% in size
Conditions: cell viability (SARS-CoV-2 entry assay cells); series mostly up to 57.1 µM
How it was run: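 HEK293-ACE2 cells (Expi293F stably expressing human ACE2) seeded overnight, then compound for 1 h plus 48 h at 37C. Viability as ATP content by luminescence; normalized to wells with cells and media-only wells.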
Potency means the concentration at half of the fitted maximal effect.

Row | Compound | Potency | activity change, negative = cytotoxicity | outcome
1 | Nc1nccn2c(C3CCC(C(=O)O)CC3)nc(-c3cc4cccc(Cl)c4[nH]3)c12 (configuration not stated) | inactive |  | 
2 | O=C(Nc1cnn2ccc(N3CCC[C@@H]3c3cc(F)ccc3F)nc12)N1CC[C@H](O)C1 | inactive |  | 
3 | CN1CCN(C(=O)[C@H]2[C@@H](C(=O)O)[C@H]3CC[C@@H]2O3)CC1 |  | 2.39% [at 11.3 µM] | 
4 | O=C(Nc1ccc2c(c1)CCN(Cc1ncn[nH]1)C2)c1ccccc1-c1ccc(C(F)(F)F)cc1 | inactive |  | 
5 | COc1c(C)cc(NC(=O)c2nn(Cc3ccc(F)cc3)c3c2CN(C(=O)c2ccc[nH]2)C[C@]3(C)C(N)=O)cc1C | inactive |  | 
6 | COc1cc2nccc(Oc3ccc(NC(=O)c4cn(C(C)C)c(=O)n(-c5ccc(F)cc5)c4=O)cc3F)c2cc1OC | inactive |  | 
7 | CC1Cc2ccccc2N1C(=O)Cc1nc(N2CCOCC2)cc(=O)[nH]1 (configuration not stated) | inactive |  | 
8 | CCN1CCN(Cc2ccc(NC(=O)c3ccc(C)c(NC(=O)c4cncc(-c5cccs5)c4)c3)cc2C(F)(F)F)CC1 | 31.6 µM (active) |  | 
9 | C=CCN(/C=C1\C(=O)O[C@@H](COC)[C@]2(C)C1=C(O)C(=O)C1=C2[C@@H](OC(C)=O)C[C@]2(C)C(=O)CC[C@H]12)CC=C | inactive |  | 
10 | CCc1cc(/C(C)=N/OCc2ccc(C3CCCCC3)c(C(F)(F)F)c2)ccc1CN1CC(C(=O)O)C1 | inactive |  | 
11 | N#Cc1ccc(C2CCCc3cncn32)cc1 (configuration not stated) | inactive |  | 
12 | CCn1c(=O)c2c(nc(/C=C/c3ccc(OC)c(OC)c3)n2C)n(CC)c1=O | inactive |  | 
13 | COc1ccc(-c2oc3c(CC=C(C)C)c(OC4O[C@H](CO)[C@@H](O)[C@H](O)[C@H]4O)cc(O)c3c(=O)c2OC2O[C@@H](C)[C@H](O)[C@@H](O)[C@H]2O)cc1 (some centres not stated) | inactive |  | 
14 | CC1(C(=O)O)CCC2(C)CCC3(C)C(=CC(=O)C4C5(C)CCC(OC6OC(C(=O)O)C(O)C(O)C6OC6OC(C(=O)O)C(O)C(O)C6O)C(C)(C)C5CCC43C)C2C1 (configuration not stated) | inactive |  | 
15 | O=C(c1ccc(/C=C/c2n[nH]c3ccccc23)cc1)N1CCNCC1 | inactive |  | 
16 | CCOC(=N)c1nc2ccc3ncnc(Nc4cc(F)c(F)cc4Cl)c3c2s1 | inactive |  | 
17 | CCn1c(=O)c(-c2ccc(Cl)cc2Cl)cc2cnc(Nc3ccc(N4CCNCC4)c(F)c3)nc21 | inactive |  | 
18 | C[C@@H]1CC(=O)Nc2cccc(-c3cnn(C(C)(C)C)c3)c2N1 | inactive |  | 
19 | O=C(O)CNC(=O)c1nc(Cl)c2ccccc2c1O | inactive |  | 

Row | Compound | Potency | activity change, negative = cytotoxicity | outcome
20 | Cn1cc(-c2nc(N[C@@H]3CCCC[C@@H]3N)c(F)c3c2C(=O)NC3)cn1 |  |  | inactive [at 5.25 µM]
21 | CC(=O)N1CCN(c2ccc(NC(=O)Cc3cnc(-c4ccnc(F)c4)c(C)c3)nc2)CC1 | inactive |  | 
22 | O=C(CCCc1ccc2cccnc2n1)NCc1cc(-c2ccc(F)c(C(F)(F)F)c2)no1 | inactive |  | 
23 | O=C(O)CCCCN(CCc1ccccc1OCc1ccc(CCc2ccccc2)cc1)Cc1ccc(C(=O)O)cc1 | inactive |  | 
24 | O=C(NCCCNc1nc(Nc2cccc(CN3CCOCC3)c2)ncc1C1CC1)C1CCC1 | inactive |  | 
25 | COc1cc2c(NC3CCN(C4CCCCC4)CC3)nc(N3CCCN(C(C)C)CC3)nc2cc1OCCCN1CCCCC1 | 22.4 µM (active) |  | 
26 | O=C(O)CNC(=O)c1ncc(-c2cccc(Cl)c2)cc1O | inactive |  | 
27 | CC1(N)CCN(c2cnc(-c3cccc(Cl)c3Cl)c(N)n2)CC1 | inactive |  | 
28 | C[C@H]1CN(C2COC2)CCN1c1ccc(Nc2cc(-c3ccnc(N4CCn5c(cc6c5CC(C)(C)C6)C4=O)c3CO)cn(C)c2=O)nc1 | inactive |  | 
29 | O=c1ccn([C@@H]2O[C@H](CO)[C@@H](O)[C@H]2O)c(=O)[nH]1 | inactive |  | 
30 | COc1cc(C)[nH]c(=O)c1CN1CCc2c(Cl)cc([C@H](OC)C3COC3)c(Cl)c2C1=O | inactive |  | 
31 | Cc1c[nH]c(/C=C2\C(=O)Nc3ccccc32)c1CCC(=O)O | inactive |  | 
32 | O=C1S/C(=C\c2ccc(OCc3cccc(B(O)O)c3)cc2)C(=O)N1Cc1ccc(F)cc1 | inactive |  | 
33 | COc1ccccc1C(=O)Nc1cc2c(cc1N1CCCC1)n(C)c(=O)n2C | inactive |  | 
34 | CS(=O)(=O)c1ccc(-c2nnc(/C=C/c3nnc(-c4ccc(C#N)cc4)o3)n2-c2ccccc2Cl)nc1 | inactive |  | 
35 | CC(C)n1cc(-c2ccc3c(c2)N(C)CC3)c2c(NS(=O)(=O)c3ccn(C)n3)ccnc21 | inactive |  | 
36 | CN1CCN(C(=O)c2ccc(-c3ccc4c(C=O)c(O)ccc4c3)s2)CC1 | inactive |  | 
37 | Cc1c(F)cccc1NC(=O)Nc1ccc(Cl)c(S(=O)(=O)[C@H]2CCCNC2)c1O | inactive |  | 
